Assay results taken from the supplement of paper PMC10849652.
Of roughly 8,800 targets only a part is listed; those with a hit were picked by preference. About 0.5% of all pairs of compound and target were hits.

compound: O=C1NC(=O)C(c2cnc3ccccn23)=C1c1cn2c3c(cc(F)cc13)CN(C(=O)N1CCCCC1)CC2; assay: log2 fold change, soluble protein after heating vs DMSO (PISA); higher = thermal stabilisation; K562 lysate, 10 uM; active = over 0.2 and 3.5 SD of the protein, either way, in both replicates (recomputed)
How it was run: (§1)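 Soluble protein was defined as the supernatant remaining after 21,000xg for 90 min, following pooling of heated aliquots and adjustment to 0.5% NP-40 at 4°C. Before that, crude K562 extract at 1 mg/mL protein in PBS pH 7.4 with 1 mM MgCl2 was treated with 10 μM compound for 30 min and heated for 3 min across 48°C-58°C. Quantification used TMTpro 16plex LC-MS/MS with channel sums equalised, and values are log-two fold changes in thermal stability relative to solvent controls from duplicates.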

UniProt Q8N122, sequence (Q8N122 whole entry, looked up): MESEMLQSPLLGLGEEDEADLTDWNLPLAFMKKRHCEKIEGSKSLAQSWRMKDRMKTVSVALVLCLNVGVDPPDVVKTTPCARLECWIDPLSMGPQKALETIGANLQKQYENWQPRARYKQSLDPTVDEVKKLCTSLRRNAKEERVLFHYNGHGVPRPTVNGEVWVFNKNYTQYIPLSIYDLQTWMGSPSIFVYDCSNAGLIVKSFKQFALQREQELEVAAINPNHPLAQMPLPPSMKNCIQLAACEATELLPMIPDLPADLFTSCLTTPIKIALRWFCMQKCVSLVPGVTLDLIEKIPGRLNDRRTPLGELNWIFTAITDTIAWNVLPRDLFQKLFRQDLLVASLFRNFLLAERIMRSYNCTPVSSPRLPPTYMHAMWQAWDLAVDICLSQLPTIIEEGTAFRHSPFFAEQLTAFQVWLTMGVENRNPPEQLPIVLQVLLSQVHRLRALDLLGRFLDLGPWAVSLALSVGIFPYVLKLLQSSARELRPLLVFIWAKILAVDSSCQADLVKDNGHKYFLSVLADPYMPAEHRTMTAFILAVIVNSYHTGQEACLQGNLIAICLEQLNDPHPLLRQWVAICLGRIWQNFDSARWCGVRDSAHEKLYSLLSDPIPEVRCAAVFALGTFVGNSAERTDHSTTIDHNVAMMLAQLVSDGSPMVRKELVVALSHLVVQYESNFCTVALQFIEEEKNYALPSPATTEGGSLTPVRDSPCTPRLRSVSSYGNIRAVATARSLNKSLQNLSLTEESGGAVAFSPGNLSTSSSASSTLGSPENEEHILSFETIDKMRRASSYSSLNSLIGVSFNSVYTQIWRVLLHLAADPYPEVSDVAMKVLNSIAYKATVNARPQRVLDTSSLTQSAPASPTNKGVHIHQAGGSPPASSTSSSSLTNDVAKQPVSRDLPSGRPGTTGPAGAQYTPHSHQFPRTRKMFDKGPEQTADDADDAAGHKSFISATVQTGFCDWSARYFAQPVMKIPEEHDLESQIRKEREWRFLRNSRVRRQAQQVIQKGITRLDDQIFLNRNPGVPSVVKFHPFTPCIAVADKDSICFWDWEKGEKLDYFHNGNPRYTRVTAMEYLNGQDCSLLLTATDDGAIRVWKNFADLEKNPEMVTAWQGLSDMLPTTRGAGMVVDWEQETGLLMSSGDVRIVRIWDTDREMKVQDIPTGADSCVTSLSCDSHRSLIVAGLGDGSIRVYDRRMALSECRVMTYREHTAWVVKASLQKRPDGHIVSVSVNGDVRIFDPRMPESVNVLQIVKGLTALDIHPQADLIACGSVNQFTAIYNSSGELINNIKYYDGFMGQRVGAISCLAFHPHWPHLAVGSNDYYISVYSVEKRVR
UniProt Q8WZA2, sequence (Q8WZA2 whole entry, looked up): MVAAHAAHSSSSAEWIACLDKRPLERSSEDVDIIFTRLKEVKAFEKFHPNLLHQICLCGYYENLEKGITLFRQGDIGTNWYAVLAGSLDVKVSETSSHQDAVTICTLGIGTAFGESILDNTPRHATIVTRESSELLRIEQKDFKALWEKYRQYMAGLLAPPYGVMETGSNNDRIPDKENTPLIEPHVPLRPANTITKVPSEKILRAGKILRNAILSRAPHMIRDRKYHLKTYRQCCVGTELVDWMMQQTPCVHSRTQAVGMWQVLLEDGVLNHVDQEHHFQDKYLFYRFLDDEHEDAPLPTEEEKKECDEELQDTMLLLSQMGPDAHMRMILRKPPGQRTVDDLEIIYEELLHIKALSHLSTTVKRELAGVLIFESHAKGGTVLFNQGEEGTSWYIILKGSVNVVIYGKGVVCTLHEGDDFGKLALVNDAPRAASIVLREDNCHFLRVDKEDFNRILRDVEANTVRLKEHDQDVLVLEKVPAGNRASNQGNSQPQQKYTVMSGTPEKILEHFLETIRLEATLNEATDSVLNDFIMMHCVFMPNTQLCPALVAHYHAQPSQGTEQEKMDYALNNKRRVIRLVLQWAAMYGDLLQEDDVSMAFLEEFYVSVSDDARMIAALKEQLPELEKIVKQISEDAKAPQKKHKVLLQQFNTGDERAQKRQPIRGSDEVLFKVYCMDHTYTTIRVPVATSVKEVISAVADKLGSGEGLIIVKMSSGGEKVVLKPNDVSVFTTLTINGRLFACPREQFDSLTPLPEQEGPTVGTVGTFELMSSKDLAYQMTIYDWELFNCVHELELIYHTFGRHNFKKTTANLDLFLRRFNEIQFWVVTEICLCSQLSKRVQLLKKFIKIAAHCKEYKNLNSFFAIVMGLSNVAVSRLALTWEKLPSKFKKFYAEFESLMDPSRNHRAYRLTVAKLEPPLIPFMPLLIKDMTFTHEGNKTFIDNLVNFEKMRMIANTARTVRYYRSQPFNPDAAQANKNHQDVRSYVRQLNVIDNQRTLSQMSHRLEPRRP
UniProt Q9GZR2, sequence (Q9GZR2 whole entry, looked up): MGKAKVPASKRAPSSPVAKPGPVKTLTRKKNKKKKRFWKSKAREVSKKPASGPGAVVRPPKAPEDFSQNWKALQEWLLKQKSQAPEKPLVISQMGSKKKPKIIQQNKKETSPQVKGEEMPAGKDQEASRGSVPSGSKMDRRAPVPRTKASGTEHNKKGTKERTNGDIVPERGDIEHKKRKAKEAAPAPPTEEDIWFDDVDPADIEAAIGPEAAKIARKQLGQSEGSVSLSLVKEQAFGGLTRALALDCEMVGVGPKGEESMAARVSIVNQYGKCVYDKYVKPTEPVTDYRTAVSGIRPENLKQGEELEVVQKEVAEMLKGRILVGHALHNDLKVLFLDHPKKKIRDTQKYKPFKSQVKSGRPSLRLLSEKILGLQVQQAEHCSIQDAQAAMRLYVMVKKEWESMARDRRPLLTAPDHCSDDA
UniProt Q8NBX0, sequence (Q8NBX0 whole entry, looked up): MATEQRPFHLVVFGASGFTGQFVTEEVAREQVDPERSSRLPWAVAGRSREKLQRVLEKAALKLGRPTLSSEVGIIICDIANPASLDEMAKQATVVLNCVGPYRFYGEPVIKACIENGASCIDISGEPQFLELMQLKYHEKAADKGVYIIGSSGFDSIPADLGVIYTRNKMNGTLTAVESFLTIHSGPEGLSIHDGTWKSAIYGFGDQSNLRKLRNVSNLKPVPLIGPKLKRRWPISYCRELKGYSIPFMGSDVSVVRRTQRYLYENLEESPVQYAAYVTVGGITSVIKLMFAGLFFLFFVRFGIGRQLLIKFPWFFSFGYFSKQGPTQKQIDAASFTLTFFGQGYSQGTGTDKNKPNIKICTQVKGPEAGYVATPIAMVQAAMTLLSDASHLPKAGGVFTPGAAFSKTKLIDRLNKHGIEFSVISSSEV
UniProt Q9Y4B4, sequence (Q9Y4B4 whole entry, looked up): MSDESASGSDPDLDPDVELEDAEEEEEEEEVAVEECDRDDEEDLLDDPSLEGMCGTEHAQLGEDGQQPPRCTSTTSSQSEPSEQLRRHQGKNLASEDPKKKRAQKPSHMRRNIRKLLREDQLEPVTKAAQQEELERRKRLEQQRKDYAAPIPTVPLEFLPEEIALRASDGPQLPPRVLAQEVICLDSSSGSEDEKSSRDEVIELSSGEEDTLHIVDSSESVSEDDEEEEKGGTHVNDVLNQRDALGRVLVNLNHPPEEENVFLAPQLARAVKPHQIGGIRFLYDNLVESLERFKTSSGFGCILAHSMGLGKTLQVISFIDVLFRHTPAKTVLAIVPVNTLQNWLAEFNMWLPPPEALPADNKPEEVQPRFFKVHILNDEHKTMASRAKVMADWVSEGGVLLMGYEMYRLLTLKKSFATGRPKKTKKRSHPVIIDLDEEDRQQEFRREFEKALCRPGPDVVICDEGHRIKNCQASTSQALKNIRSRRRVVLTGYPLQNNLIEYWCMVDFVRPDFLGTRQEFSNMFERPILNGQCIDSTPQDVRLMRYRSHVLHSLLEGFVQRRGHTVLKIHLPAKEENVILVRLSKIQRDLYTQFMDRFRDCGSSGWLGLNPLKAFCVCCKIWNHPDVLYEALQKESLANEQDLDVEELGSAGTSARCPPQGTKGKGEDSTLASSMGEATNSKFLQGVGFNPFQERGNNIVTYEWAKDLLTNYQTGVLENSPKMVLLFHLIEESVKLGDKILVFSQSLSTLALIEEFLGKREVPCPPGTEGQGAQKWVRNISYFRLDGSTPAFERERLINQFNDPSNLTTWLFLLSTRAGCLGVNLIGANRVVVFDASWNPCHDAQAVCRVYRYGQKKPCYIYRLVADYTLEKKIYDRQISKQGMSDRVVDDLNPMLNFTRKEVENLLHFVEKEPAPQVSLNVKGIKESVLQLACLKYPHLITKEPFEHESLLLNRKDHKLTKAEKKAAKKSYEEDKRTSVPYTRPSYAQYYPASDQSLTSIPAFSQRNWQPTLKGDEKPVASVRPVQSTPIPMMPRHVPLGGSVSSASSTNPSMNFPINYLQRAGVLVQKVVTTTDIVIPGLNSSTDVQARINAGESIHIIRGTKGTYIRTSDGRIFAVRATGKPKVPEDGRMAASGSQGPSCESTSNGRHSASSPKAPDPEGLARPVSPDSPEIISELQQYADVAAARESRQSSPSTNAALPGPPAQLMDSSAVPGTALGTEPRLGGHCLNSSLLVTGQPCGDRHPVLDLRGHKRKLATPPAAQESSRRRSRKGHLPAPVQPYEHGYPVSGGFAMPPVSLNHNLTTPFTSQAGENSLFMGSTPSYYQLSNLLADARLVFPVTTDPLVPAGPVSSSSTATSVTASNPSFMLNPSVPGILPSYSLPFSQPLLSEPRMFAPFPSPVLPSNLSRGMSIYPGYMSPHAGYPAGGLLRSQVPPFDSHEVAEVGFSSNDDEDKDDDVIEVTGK
UniProt O43502, sequence (O43502 whole entry, looked up): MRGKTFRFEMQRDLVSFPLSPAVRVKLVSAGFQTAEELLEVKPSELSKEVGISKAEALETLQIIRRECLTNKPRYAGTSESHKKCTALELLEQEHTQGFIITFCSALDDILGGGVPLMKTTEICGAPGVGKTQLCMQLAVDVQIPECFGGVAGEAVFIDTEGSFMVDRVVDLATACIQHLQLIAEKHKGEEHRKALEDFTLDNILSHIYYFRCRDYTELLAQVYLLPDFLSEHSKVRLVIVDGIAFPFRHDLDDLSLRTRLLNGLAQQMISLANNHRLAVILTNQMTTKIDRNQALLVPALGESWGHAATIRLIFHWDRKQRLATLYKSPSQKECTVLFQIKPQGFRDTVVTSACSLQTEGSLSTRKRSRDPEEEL

log2 fold change, inactive:
RAI14 isoform 2 (UniProt Q9P0K7) 0.015
RAPGEF4 (UniProt Q8WZA2) 0.353
S100A6 (UniProt P06703) -0.071
SDHC (UniProt Q99643) -0.071
RAD54L2 (UniProt Q9Y4B4) 0.01
RBSN (UniProt Q9H1K0) -0.026
RXRB isoform 3 (UniProt P28702) 0.07
RNF2 (UniProt Q99496) 0.008
RFWD3 (UniProt Q6PCD5) -0.027
RFC5 (UniProt P40937) 0.019
SCCPDH (UniProt Q8NBX0) 0.115
RDH10 (UniProt Q8IZV5) -0.042
RAB27A (UniProt P51159) -0.009
RPN2 (UniProt P04844) -0.04
RPS6KA3 (UniProt P51812) 0.181
RBM5 (UniProt P52756) -0.056
RAB21 (UniProt Q9UL25) 0.029
RPL36AL (UniProt Q969Q0) 0.131
RABGGTB (UniProt P53611) -0.005
RBM22 (UniProt Q9NW64) -0.053
RNF168 (UniProt Q8IYW5) -0.046
REXO4 (UniProt Q9GZR2) -0.035
RAC2 (UniProt P15153) 0.102
RAD51C (UniProt O43502) -0.015
RDH11 (UniProt Q8TC12) -0.047
RPTOR (UniProt Q8N122) 0.012
QRSL1 (UniProt Q9H0R6) 0.028
RABL3 (UniProt Q5HYI8) -0.039
RFC4 (UniProt P35249) 0.008
RINT1 (UniProt Q6NUQ1) 0.034
SEH1L isoform 1 (UniProt Q96EE3) -0.008
RHOA (UniProt P61586) 0

compound: c1cn2cc(-c3ccc4cn[nH]c4c3)nc(Nc3ccc(N4CCOCC4)cc3)c2n1 [entospletinib]; assay: as above
How it was run: as §1

log2 fold change, inactive:
RAI14 isoform 2 (UniProt Q9P0K7) -0.003
RAPGEF4 (UniProt Q8WZA2) 0.014
S100A6 (UniProt P06703) -0.005
SDHC (UniProt Q99643) 0.088
RAD54L2 (UniProt Q9Y4B4) 0.014
RBSN (UniProt Q9H1K0) -0.088
RXRB isoform 3 (UniProt P28702) 0.006
RNF2 (UniProt Q99496) -0.033
RFWD3 (UniProt Q6PCD5) 0.043
RFC5 (UniProt P40937) 0.014
SCCPDH (UniProt Q8NBX0) 0.087
RDH10 (UniProt Q8IZV5) 0.162
RAB27A (UniProt P51159) 0.023
RPN2 (UniProt P04844) -0.009
RPS6KA3 (UniProt P51812) -0.052
RBM5 (UniProt P52756) 0.023
RAB21 (UniProt Q9UL25) 0.02
RPL36AL (UniProt Q969Q0) -0.001
RABGGTB (UniProt P53611) -0.044
RBM22 (UniProt Q9NW64) -0.023
RNF168 (UniProt Q8IYW5) 0.042
REXO4 (UniProt Q9GZR2) 0.067
RAC2 (UniProt P15153) 0.024
RAD51C (UniProt O43502) 0.065
RDH11 (UniProt Q8TC12) 0.014
RPTOR (UniProt Q8N122) -0.01
QRSL1 (UniProt Q9H0R6) 0.019
RABL3 (UniProt Q5HYI8) 0
RFC4 (UniProt P35249) 0.006
RINT1 (UniProt Q6NUQ1) -0.089
SEH1L isoform 1 (UniProt Q96EE3) -0.011
RHOA (UniProt P61586) 0.022
